Measurements: PMC5540273 (PLoS ONE, 2017)

Key:
Conditions in all cases: concentration: 1 μM, replicates: in singlicate; n = 1
[1] = tested on: PLK2
[2] = tested on: PLK3
[3] = tested on: PLK4
[4] = tested on: PRKCD
[5] = tested on: PRKCE
[6] = tested on: PRKCH
[7] = tested on: PRKCI
[8] = tested on: PRKCQ
[9] = tested on: PRKD1
[10] = tested on: PRKD2
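Note: KINOMEscan kinase panel screen.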

SMILES | %Inh [1] | %Inh [2] | %Inh [3] | %Inh [4] | %Inh [5] | %Inh [6] | %Inh [7] | %Inh [8] | %Inh [9] | %Inh [10]
CNC(=O)c1ccccc1Nc1nc(Nc2ccc(N3CCOCC3)cc2)ncc1Cl.Cl [GSK1576028] | 81% | 85% | 100% | 24% | 64% | 0% | 11% | 84% | 0% | 17%
Cl.c1ccc(-c2ccc3c(Nc4ccc5[nH]ncc5c4)ccnc3c2)nc1 [GW440137] | 0% | 0% | 7% | 4% | 5% | 0% | 17% | 0% | 3% | 12%
Nc1n[nH]c2cnc(-c3ccccc3)cc12 [SB-642124] | 49% | 43% | 1% | 17% | 24% | 38% | 4% | 45% | 5% | 4%
CCCCc1nn2ncccc2c1-c1ccnc(Nc2ccc(N3CCN(C)CC3)cc2)n1 [GW684941] | 0% | 0% | 74% | 0% | 14% | 0% | 17% | 0% | 63% | 55%
Cc1cccc(NC(=O)Nc2ccc(Oc3ncnc4ccn(C)c34)cc2)c1 | 0% | 3% | 0% | 0% | 7% | 0% | 0% | 0% | 0% | 0%
O=C(Nc1n[nH]c2nc(-c3ccc(O)cc3)ccc12)C1CC1 [SB-710363] | 10% | 0% | 30% | 37% | 45% | 19% | 0% | 16% | 0% | 0%
CN(c1ccc(NC(=O)Nc2cc(C(F)(F)F)ccc2F)cc1)c1ccnc(Nc2ccc(S(N)(=O)=O)cc2)n1 [GW809893] | 54% | 56% | 97.6% | 0% | 0% | 0% | 29% | 9% | 0% | 10%
O=C(Nc1cccc(Oc2ccc3nc(NC(=O)C4CC4)cn3n2)c1)c1ccccc1C(F)(F)F | 0% | 4% | 0% | 3% | 6% | 0% | 28% | 0% | 0% | 0%
Oc1cc(Nc2ccnc3cc(I)ccc23)ccc1F [GW552771] | 0% | 0% | 0% | 0% | 3% | 13% | 30% | 0% | 45% | 30%
c1ccc(-c2n[nH]cc2Nc2ccnc3ccccc23)nc1 [GW694077] | 0% | 0% | 48% | 0% | 22% | 0% | 48% | 0% | 91.8% | 96.2%
Cl.NC(=O)c1cccc(Nc2nccc(Nc3ccc(Oc4c(Cl)cccc4Cl)c(Cl)c3)n2)c1 [GW659009] | 0% | 30% | 0% | 0% | 0% | 0% | 0% | 0% | 0% | 0%
Cc1ccc(C(=O)Nc2ccc(Nc3ccnc4cc(-c5nccs5)ccc34)cc2O)cc1.Cl [GW494702] | 0% | 0% | 98.4% | 0% | 16% | 5% | 2% | 13% | 0% | 2%
Cl.Cl.NCC(NC(=O)c1cc(-c2ccccc2)c(-c2ccnc3[nH]ccc23)s1)c1ccccc1 (centres unmarked) [GSK1321561] | 30% | 0% | 4% | 98% | 69% | 86% | 37% | 49% | 38% | 8%
O=C(O)C(F)(F)F.O=C(O)C(F)(F)F.O=c1[nH]ccc2nc(N[C@@H]3CCCNC3)nc(Nc3ccc(S(=O)(=O)N4CCOCC4)cc3)c12 [GSK2177277] | 10% | 0% | 98.7% | 99.8% | 99.9% | 99% | 95.3% | 99.2% | 94.8% | 99.1%
CCS(=O)(=O)c1ccc(OC)c(Nc2nccc(-c3c(-c4cccc(NC(=O)c5c(F)cccc5F)c4)nn4ncccc34)n2)c1 [GSK326180] | 0% | 5% | 16% | 0% | 12% | 18% | 16% | 27% | 0% | 9%
COc1cccc(-c2ccc3c(NC(=O)C4CC4)n[nH]c3n2)c1 [SB-710903] | 0% | 0% | 6% | 0% | 23% | 10% | 11% | 0% | 0% | 0%

SMILES | %Inh [1] | %Inh [2] | %Inh [3] | %Inh [4] | %Inh [5] | %Inh [6] | %Inh [7] | %Inh [8] | %Inh [9] | %Inh [10]
O=C(Nc1n[nH]c2cc(-c3ccoc3)ccc12)C1CC1 [SB-738481] | 3% | 12% | 10% | 4% | 12% | 0% | 0% | 0% | 0% | 0%
Nc1ncc(-c2cccnc2)c2scc(-c3ccc4c(c3)CCN4C(=O)Cc3ccccc3)c12 [GSK683281] | 0% | 0% | 15% | 25% | 0% | 33% | 33% | 14% | 23% | 73%
O=c1[nH]cc(-c2ccc(N3CCOCC3)cc2)c2sc(-c3cn[nH]c3)cc12 [GSK2276055] | 18% | 0% | 17% | 0% | 0% | 0% | 17% | 21% | 0% | 30%
NCCCC(NC(=O)c1cc(Br)c(-c2ccnc3[nH]ccc23)s1)c1ccccc1.O=C(O)C(F)(F)F.O=C(O)C(F)(F)F (centres unmarked) [GSK1287544] | 14% | 0% | 0% | 95.6% | 92.5% | 94.7% | 31% | 75% | 29% | 36%
Cc1ccc(C)c(NC(=O)NC2CCN(c3ccnc(Nc4ccc(F)cc4)n3)C2)c1 (centres unmarked) [GSK1379720] | 0% | 0% | 0% | 0% | 15% | 0% | 13% | 0% | 0% | 0%
COc1ccc(Nc2nccc(N3CCC(NC(=O)Nc4cccc(OC)c4)C3)n2)cc1 (centres unmarked) [GSK1379742] | 0% | 0% | 0% | 1% | 0% | 5% | 0% | 0% | 3% | 0%
O=C(NC1CCN(c2ccnc(Nc3ccc(F)cc3)n2)C1)c1cc2ccccc2s1 (centres unmarked) [GSK1379716] | 0% | 0% | 1% | 0% | 2% | 30% | 15% | 16% | 21% | 28%
CSc1cccc2c(-c3ccncn3)c(-c3ccc(F)cc3)nn12 [GW514786] | 40% | 0% | 2% | 0% | 11% | 6% | 5% | 19% | 0% | 2%
Cc1ccc(C(=O)N2CC[C@@H](O)C2)cc1-n1c(C)cc(OCc2ccc(F)cc2F)c(Br)c1=O | 0% | 0% | 0% | 0% | 0% | 0% | 2% | 0% | 0% | 0%
CN(C)Cc1ccc(-c2ccc3c(Nc4ccc(Oc5ccccn5)cc4)ccnc3c2)o1 [GW567148] | 0% | 0% | 37% | 0% | 0% | 7% | 0% | 0% | 0% | 4%
COc1cc(Nc2nccc(N3CCC(NC(=O)c4cc5ccccc5s4)C3)n2)cc(OC)c1OC (centres unmarked) [GSK1379760] | 0% | 14% | 0% | 7% | 14% | 5% | 7% | 3% | 0% | 23%
Cc1cccc(Nc2nc(N[C@H]3CCNC3)ncc2C(N)=O)c1.Cl [GSK2197149] | 1% | 0% | 0% | 58% | 86% | 41% | 0% | 41% | 49% | 55%
Cn1cc(-c2ccc3c(c2)CCN3C(=O)Cc2cccc(Cl)c2)c2c(N)ncnc21 [GSK2606590] | 0% | 0% | 6% | 15% | 0% | 27% | 0% | 10% | 0% | 0%
Cc1ccc(S(=O)(=O)Nc2ccc(Nc3nccc(Nc4cccc5[nH]ncc45)n3)cc2)cc1 [GSK581271] | 0% | 0% | 1% | 0% | 0% | 0% | 7% | 0% | 0% | 0%
CC(=O)Nc1nc2cnc(Nc3cc(NC(=O)c4cccc(C5(C#N)CC5)c4Cl)ccc3C)nc2s1 | 4% | 0% | 0% | 29% | 0% | 0% | 0% | 39% | 0% | 4%
O=C(Nc1cccc(-c2nn3ccccc3c2-c2ccnc(Nc3cccc(C(F)(F)F)c3)n2)c1)c1c(F)cccc1F [GSK292658] | 0% | 0% | 3% | 0% | 0% | 17% | 9% | 20% | 0% | 0%
